Assay results published in PubChem BioAssay (EPA / NIEHS).
Inconclusive results are not listed. Some structures have more than one record in an assay (separate samples or runs), and their calls can disagree. Activity calls are given as the source filed them. Rule for the calls, unless noted: active = hit-call score of the fitted dose curve at least 0.9, where 1 is the maximum; inconclusive = response in the unintended direction; inactive = score below 0.9.

Tests used:
[1] = system: turtle Thyroid Hormone Receptor, alpha (TRa), gene 101949057; assay: ATG_trTRa_XSP2: Attagene TRANS-FACTORIAL Multi-Species (XSP1) HepG2 Assay for turtle Thyroid Hormone Receptor, alpha (TRa) (AID 2283834);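 note: hits raise reporter mRNA over the DMSO baseline so AC50 marks activators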
Procedure, shortened: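 HepG2 cells transiently transfected with multiplexed GAL4-UAS reporter units expressing chimeric NR-Gal4 proteins were dosed for 24 hours. Reporter mRNA was quantified by RT-PCR with 6-FAM labelling and capillary electrophoresis, gain of signal scored against DMSO.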

[2] = ATG_M_61_XSP2: Attagene TRANS-FACTORIAL Multi-Species (XSP2) HepG2 Assay for M61 Transcription Factor (Internal Marker) (AID 2283835; active = hit-call score of the fitted dose curve at least 0.9, where 1 is the maximum; inactive = score below 0.9;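 note: active means a rise in signal above the DMSO baseline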)
Procedure, shortened: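 HepG2 cells transiently transfected with multiple GAL4-UAS reporter units; reporter mRNA measured 24 h after dosing by RT-PCR, fluorescent labelling and capillary electrophoresis. Medium contained 3 nM 6-alpha-fluorotestosterone and 1.5 nM norgestrel; internal marker, DMSO baseline.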

[3] = biological target: zebrafish Thyroid Hormone Receptor beta (TRb), thrb (gene 30607) (UniProt Q9PVE4); assay: ATG_zfTRb_XSP2: Attagene TRANS-FACTORIAL Multi-Species (XSP1) HepG2 Assay for zebrafish Thyroid Hormone Receptor beta (TRb) (AID 2283836)
zebrafish Thyroid Hormone Receptor beta (TRb), thrb (gene 30607), sequence (Q9PVE4 whole entry, looked up, the tested form may be a part): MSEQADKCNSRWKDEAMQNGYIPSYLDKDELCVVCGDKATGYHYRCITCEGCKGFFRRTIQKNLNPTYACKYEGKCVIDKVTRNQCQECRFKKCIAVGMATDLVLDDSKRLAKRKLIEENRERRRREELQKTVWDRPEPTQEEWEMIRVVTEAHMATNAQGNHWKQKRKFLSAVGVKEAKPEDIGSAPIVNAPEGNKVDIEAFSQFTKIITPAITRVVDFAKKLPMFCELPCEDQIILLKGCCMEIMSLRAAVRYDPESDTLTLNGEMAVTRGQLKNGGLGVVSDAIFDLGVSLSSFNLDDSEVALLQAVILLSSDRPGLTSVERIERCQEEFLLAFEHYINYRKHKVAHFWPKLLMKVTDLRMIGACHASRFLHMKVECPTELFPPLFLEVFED
Procedure, shortened: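 HepG2 cells transiently transfected with chimeric zebrafish TRb-GAL4 reporter units, dosed 24 h with 3 nM 6-alpha-fluorotestosterone and 1.5 nM norgestrel present. Reporter mRNA quantified by RT-PCR and capillary electrophoresis; gain fitted against DMSO.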

[4] = CPHEA_Stoker_NIS_Cytotoxicity: Cytotoxicity Assessment for CPHEA's Radioactive Iodide Uptake (RAIU) Assay for Sodium/Iodide Symporter (NIS) Inhibition, Stoker and Laws Labs (AID 2283897);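 for AC50: active means loss of ATP signal versus DMSO meaning cytotoxicity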
Procedure, shortened: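 ATP luminescence (Cell Titer Glo) measured viability, with loss of signal normalized to DMSO controls. Cells: hNIS-HEK293T-EPA, seeded 40 hours prior. Dosing: 0.001–100uM, 2 hours, room temperature, uptake buffer pH 7.4.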

[5] = CEETOX_H295R_11DCORT_noMTC: CeeTox H295R High-throughput Steroidogenesis Assay for 11-Deoxycortisol (11DCORT), maximum tolerated concentration (MTC) filtered results only (AID 2283911; active = hit-call score of the fitted dose curve at least 0.9, where 1 is the maximum; inactive = score below 0.9); details: actives raise or lower the signal
Procedure, shortened: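 HPLC-MS/MS read-out of 11-deoxycortisol after MTBE extraction of H295R medium. Cells: forskolin 10 uM pre-stimulation 48 h, chemical 48 h, 0.1% DMSO final. Bidirectional fit vs DMSO baseline; no MTC filtering.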

[6] = CEETOX_H295R_CORTISOL_noMTC: CeeTox H295R High-throughput Steroidogenesis Assay for Cortisol, maximum tolerated concentration (MTC) filtered results only (AID 2283916; active = hit-call score of the fitted dose curve at least 0.9, where 1 is the maximum; inactive = score below 0.9); details: actives raise or lower the signal
Procedure, shortened: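 H295R human adrenal cells prestimulated 48 h with 10 uM forskolin, then exposed 48 h to chemical in 0.1% DMSO; cortisol in medium quantified by HPLC-MS/MS; bidirectional fit vs DMSO baseline, concentrations not MTT-filtered for MTC.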

[7] = CEETOX_H295R_CORTIC_noMTC: CeeTox H295R High-throughput Steroidogenesis Assay for Corticosterone (CORTIC), maximum tolerated concentration (MTC) filtered results only (AID 2283917; active = hit-call score of the fitted dose curve at least 0.9, where 1 is the maximum; inactive = score below 0.9); details: actives raise or lower the signal
Procedure, shortened: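 H295R adrenal cells pre-stimulated 48 h with 10 uM forskolin, then exposed 48 h to chemical in 0.1% DMSO; corticosterone in medium quantified by HPLC-MS/MS, fitted bidirectionally versus DMSO without MTT-based concentration filtering.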

[8] = CEETOX_H295R_DOC_noMTC: CeeTox H295R High-throughput Steroidogenesis Assay for DOC, maximum tolerated concentration (MTC) filtered results only (AID 2283918; active = hit-call score of the fitted dose curve at least 0.9, where 1 is the maximum; inactive = score below 0.9); details: actives raise or lower the signal
Procedure, shortened: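 H295R cells prestimulated 48 h with 10 uM forskolin, then exposed 48 h to chemical in 0.1% DMSO. 11-Deoxycorticosterone in medium measured by MTBE extraction and HPLC-MS/MS; bidirectional fit vs DMSO, no MTC filter.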

[9] = CEETOX_H295R_PROG_noMTC: CeeTox H295R High-throughput Steroidogenesis Assay for Progesterone (PROG), maximum tolerated concentration (MTC) filtered results only (AID 2283920; active = hit-call score of the fitted dose curve at least 0.9, where 1 is the maximum; inactive = score below 0.9); details: actives raise or lower the signal
Procedure, shortened: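 H295R cells, prestimulated 48 h with 10 uM forskolin, exposed 48 h to chemical in 0.1% DMSO. Medium progesterone quantified by MTBE extraction and HPLC-MS/MS; bidirectional fit versus DMSO, concentrations not MTT-filtered.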

[10] = biological target: zebrafish Thyroid Hormone Receptor alpha (TRa), thraa (gene 30670) (UniProt Q98867); assay: ATG_zfTRa_XSP2: Attagene TRANS-FACTORIAL Multi-Species (XSP1) HepG2 Assay for zebrafish Thyroid Hormone Receptor alpha (TRa) (AID 2283832);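 note: actives raise zebrafish TRa-Gal4 reporter transcript above DMSO baseline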
zebrafish Thyroid Hormone Receptor alpha (TRa), thraa (gene 30670), sequence (Q98867 whole entry, looked up, the tested form may be a part): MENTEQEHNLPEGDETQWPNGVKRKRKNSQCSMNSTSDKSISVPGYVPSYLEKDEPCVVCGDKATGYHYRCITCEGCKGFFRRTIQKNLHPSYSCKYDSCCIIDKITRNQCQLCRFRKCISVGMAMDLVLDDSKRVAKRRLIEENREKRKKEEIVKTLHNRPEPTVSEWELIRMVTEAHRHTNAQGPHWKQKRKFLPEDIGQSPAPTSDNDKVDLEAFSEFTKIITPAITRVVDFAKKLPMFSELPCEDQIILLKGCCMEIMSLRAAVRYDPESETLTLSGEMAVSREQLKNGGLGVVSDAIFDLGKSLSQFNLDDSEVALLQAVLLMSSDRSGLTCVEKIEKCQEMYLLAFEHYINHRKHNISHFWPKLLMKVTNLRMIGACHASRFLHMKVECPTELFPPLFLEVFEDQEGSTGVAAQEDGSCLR
Procedure, shortened: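 HepG2 transiently transfected with GAL4-UAS reporter units and chimeric zebrafish TRa-Gal4; reporter mRNA quantified after 24 h dosing by RT-PCR, HpaI digestion and capillary electrophoresis fluorescence. Gain of signal vs DMSO; XSP2 medium contains 3 nM 6-alpha-fluorotestosterone, 1.5 nM norgestrel.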

[11] = system: zebrafish Peroxisome Proliferator-activated Receptor gamma (PPARg), gene 557037; assay: ATG_zfPPARg_XSP2: Attagene TRANS-FACTORIAL Multi-Species (XSP2) HepG2 Assay for zebrafish Peroxisome Proliferator-activated Receptor gamma (PPARg) (AID 2283833);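 note: actives increase reporter signal over DMSO so AC50 reflects activation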
Procedure, shortened: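 HepG2 cells transiently transfected with GAL4-UAS reporter units expressing a zebrafish PPARg–GAL4 chimera; compound exposure 24 h. Reporter mRNA quantified by RT-PCR with fluorescent labelling and capillary electrophoresis; gain of signal fitted relative to DMSO baseline.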

[12] = biological target: human Thyroid hormone Receptor alpha (TRa), THRA (gene 7067) (UniProt P10827); assay: ATG_hTRa_XSP2: Attagene TRANS-FACTORIAL Multi-Species (XSP2) HepG2 Assay for human Thyroid hormone Receptor alpha (TRa) (AID 2283838)
human Thyroid hormone Receptor alpha (TRa), THRA (gene 7067), sequence (P10827 whole entry, looked up, the tested form may be a part): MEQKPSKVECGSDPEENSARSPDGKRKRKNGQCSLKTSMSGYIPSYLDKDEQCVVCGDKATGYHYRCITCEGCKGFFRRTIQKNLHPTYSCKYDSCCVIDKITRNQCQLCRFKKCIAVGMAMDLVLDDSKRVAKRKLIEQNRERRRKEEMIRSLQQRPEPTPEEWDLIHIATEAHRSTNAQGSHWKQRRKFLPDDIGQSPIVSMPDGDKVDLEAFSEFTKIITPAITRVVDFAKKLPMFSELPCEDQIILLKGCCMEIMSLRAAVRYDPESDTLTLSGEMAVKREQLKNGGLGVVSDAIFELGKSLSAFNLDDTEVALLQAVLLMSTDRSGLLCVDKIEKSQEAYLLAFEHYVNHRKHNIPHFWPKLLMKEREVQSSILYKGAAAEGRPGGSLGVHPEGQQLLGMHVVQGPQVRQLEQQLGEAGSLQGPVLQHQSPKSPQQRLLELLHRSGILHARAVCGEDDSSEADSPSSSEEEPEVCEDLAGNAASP
Procedure, shortened: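 HepG2 cells were transiently transfected with GAL4-UAS reporter units for chimeric human TRa-Gal4 and dosed for 24 hours, with 3 nM 6-alpha-fluorotestosterone and 1.5 nM norgestrel present. Reporter mRNA was quantified by RT-PCR, FAM labelling and capillary electrophoresis, with gain of signal fitted versus DMSO.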

[13] = biological target: frog Thyroid hormone Receptor alpha (TRa), thra-a (gene 397942) (UniProt P15204); assay: ATG_frTRa_XSP2: Attagene TRANS-FACTORIAL Multi-Species (XSP2) HepG2 Assay for frog Thyroid hormone Receptor alpha (TRa) (AID 2283839);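 for AC50: AC50 reflects induction of frog TRa-driven reporter mRNA above DMSO baseline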
frog Thyroid hormone Receptor alpha (TRa), thra-a (gene 397942), sequence (P15204 whole entry, looked up, the tested form may be a part): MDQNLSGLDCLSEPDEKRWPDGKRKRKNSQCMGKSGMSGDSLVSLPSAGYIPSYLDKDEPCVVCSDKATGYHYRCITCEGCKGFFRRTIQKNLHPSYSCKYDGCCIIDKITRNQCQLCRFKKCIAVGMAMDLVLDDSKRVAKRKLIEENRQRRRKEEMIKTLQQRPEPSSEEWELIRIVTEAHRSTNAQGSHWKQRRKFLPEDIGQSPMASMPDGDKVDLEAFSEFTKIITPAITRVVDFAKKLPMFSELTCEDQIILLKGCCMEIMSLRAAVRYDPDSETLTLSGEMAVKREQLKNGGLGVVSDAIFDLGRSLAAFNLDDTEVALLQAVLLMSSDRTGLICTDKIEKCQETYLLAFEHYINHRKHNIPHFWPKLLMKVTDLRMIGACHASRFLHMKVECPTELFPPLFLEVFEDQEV
Procedure, shortened: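 HepG2 cells transiently transfected with multiplexed GAL4-UAS reporter units expressing chimeric frog TRα-Gal4; reporter mRNA read 24 h after dosing by RT-PCR, FAM-labelled primer extension, HpaI digest and capillary electrophoresis. Gain of signal fitted versus DMSO.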

[14] = biological target: human Thyroid hormone Receptor beta (TRb), THRB (gene 7068) (UniProt P10828); assay: ATG_hTRb_XSP2: Attagene TRANS-FACTORIAL Multi-Species (XSP2) HepG2 Assay for human Thyroid hormone Receptor beta (TRb) (AID 2283840);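 note: actives raise reporter mRNA so potency reflects agonist-like gain of signal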
human Thyroid hormone Receptor beta (TRb), THRB (gene 7068), sequence (P10828 whole entry, looked up, the tested form may be a part): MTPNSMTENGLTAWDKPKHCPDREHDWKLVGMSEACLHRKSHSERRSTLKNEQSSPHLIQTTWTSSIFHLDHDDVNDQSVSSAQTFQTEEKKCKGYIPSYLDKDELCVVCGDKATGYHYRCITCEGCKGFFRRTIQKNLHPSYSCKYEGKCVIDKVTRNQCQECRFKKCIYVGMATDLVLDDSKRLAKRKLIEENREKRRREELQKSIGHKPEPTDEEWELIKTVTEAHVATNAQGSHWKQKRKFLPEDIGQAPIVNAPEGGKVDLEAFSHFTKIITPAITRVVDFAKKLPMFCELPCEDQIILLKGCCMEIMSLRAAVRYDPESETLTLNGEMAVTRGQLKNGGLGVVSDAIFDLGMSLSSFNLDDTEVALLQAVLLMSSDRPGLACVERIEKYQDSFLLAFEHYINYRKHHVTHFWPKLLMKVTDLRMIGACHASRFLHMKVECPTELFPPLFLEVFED
Procedure, shortened: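 HepG2 cells were transiently transfected with GAL4-UAS multiplexed reporter units expressing chimeric NR-Gal4 proteins, dosed 24 h; reporter mRNA was quantified by RT-PCR, fluorescent labeling, HpaI digestion and capillary electrophoresis, fitted for gain of signal versus DMSO.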

[15] = CEETOX_H295R_OHPREG_noMTC: CeeTox H295R High-throughput Steroidogenesis Assay for OH-Pregnenolone (OHPREG), maximum tolerated concentration (MTC) filtered results only (AID 2283912; active = hit-call score of the fitted dose curve at least 0.9, where 1 is the maximum; inactive = score below 0.9); details: actives raise or lower the signal
Procedure, shortened: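 H295R cells prestimulated 48 h with 10 uM forskolin, then exposed 48 h to compound (0.1% DMSO). 17alpha-hydroxypregnenolone in medium measured by MTBE extraction and HPLC-MS/MS; bidirectional fit vs DMSO, concentrations not MTT/MTC-filtered.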

[16] = CEETOX_H295R_OHPROG_noMTC: CeeTox H295R High-throughput Steroidogenesis Assay for OH-Progesterone (OHPROG), maximum tolerated concentration (MTC) filtered results only (AID 2283914; active = hit-call score of the fitted dose curve at least 0.9, where 1 is the maximum; inactive = score below 0.9); details: actives raise or lower the signal
Procedure, shortened: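 H295R cells prestimulated 48 h with 10 uM forskolin, then exposed 48 h to chemical (0.1% DMSO final). 17alpha-hydroxyprogesterone in medium quantified by HPLC-MS/MS after MTBE extraction; bidirectional fitting versus DMSO, concentrations not MTC-filtered.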

[17] = CEETOX_H295R_ESTRADIOL_noMTC: CeeTox H295R High-throughput Steroidogenesis Assay for Estradiol, maximum tolerated concentration (MTC) filtered results only (AID 2283919; active = hit-call score of the fitted dose curve at least 0.9, where 1 is the maximum; inactive = score below 0.9); details: actives raise or lower the signal
Procedure, shortened: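 H295R human adrenal cells pre-stimulated 48 h with 10 uM forskolin, then exposed 48 h to chemical (0.1% DMSO final). Estradiol in medium measured by HPLC-MS/MS after MTBE extraction and dansyl derivatization; bidirectional fit versus DMSO, concentrations not MTT-filtered.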

[18] = CEETOX_H295R_ESTRONE_noMTC: CeeTox H295R High-throughput Steroidogenesis Assay for Estrone, maximum tolerated concentration (MTC) filtered results only (AID 2283921; active = hit-call score of the fitted dose curve at least 0.9, where 1 is the maximum; inactive = score below 0.9); details: actives raise or lower the signal
Procedure, shortened: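 H295R cells prestimulated 48 h with 10 uM forskolin, then exposed 48 h to chemical in 0.1% DMSO; medium estrone measured by HPLC-MS/MS after MTBE extraction and dansyl derivatization, fitted bidirectionally versus DMSO without MTT-based MTC filtering.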

[19] = ATG_XTT_Cytotoxicity_XSP2: Cytotoxicity Assessment in the Attagene TRANS-FACTORIAL Multi-Species (XSP2) HepG2 Assay (AID 2283837)
Procedure, shortened: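 HepG2 cells, transiently transfected with multiple reporter constructs, exposed to chemical for 24 h. Cell number assessed with XTT fluorescence read-out; loss of signal fitted relative to DMSO.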

CC/C(=C(/CC)c1ccc(O)cc1)c1ccc(O)cc1
outcome [1]: inactive | outcome [2]: inactive | outcome [3]: inactive | AC50 [4]: 9.92 µM (active) | AC50 [5]: 45 µM (active) | AC50 [6]: 34.8 µM (active) | AC50 [7]: 35.4 µM (active) | AC50 [8]: 84.6 µM (active) | outcome [9]: inactive

COc1cc(C(=O)NC2CCN(C)CC2)ccc1Nc1ncc2c(n1)N(C1CCCC1)CC(F)(F)C(=O)N2C
outcome [4]: inactive

CC(C)(c1cc(Br)c(O)c(Br)c1)c1cc(Br)c(O)c(Br)c1
outcome [10]: inactive | AC50 [11]: 14.4 µM (active) | outcome [1]: inactive | outcome [2]: inactive | outcome [3]: inactive | outcome [12]: inactive | AC50 [13]: 5.76 µM (active) | outcome [14]: inactive | AC50 [4]: 13.6 µM (active)

c1ccc(C[n+]2cccc3ccccc32)cc1
outcome [5]: inactive | outcome [15]: inactive | outcome [16]: inactive | outcome [6]: inactive | outcome [7]: inactive | outcome [8]: inactive | outcome [17]: inactive | outcome [9]: inactive | outcome [18]: inactive

OC12N=C(c3ccccc3)SC1Cc1cc(Cl)ccc12 (stereo not drawn)
outcome [4]: inactive

CCCCOC(=O)c1ccc(O)cc1
outcome [4]: inactive

CCCCCCCCOc1ccc(C(=O)c2ccccc2)c(O)c1
AC50 [15]: 30.9 µM (active) | AC50 [16]: 27.4 µM (active) | AC50 [9]: 30.1 µM (active)

CCN(CC)C(=O)c1cc(S(=O)(=O)Cc2ccccc2)c(N2CCC(c3ccccc3)CC2)cc1N(CC)CCN(C)C
outcome [4]: inactive

O=C(Nc1ccc(Cl)cc1)Nc1ccc(Cl)c(Cl)c1
outcome [4]: inactive

CC(C)(O)c1ccc(CNC(=O)c2cccnc2Oc2ccc3nonc3c2)cc1
outcome [4]: inactive | outcome [5]: inactive | outcome [15]: inactive | outcome [16]: inactive | AC50 [6]: 61.8 µM (active) | outcome [7]: inactive | AC50 [8]: 0.0934 µM (active) | AC50 [17]: 0.0671 µM (active) | outcome [9]: inactive | AC50 [18]: 0.0407 µM (active)

Clc1cc(Cl)c2c(c1)N=C1CCCCCN1C2
outcome [4]: inactive

CN1C(=O)N(c2ccccc2Br)Cc2cnc(Nc3ccc4c(c3)OCC(CO)O4)nc21 (stereo not drawn)
outcome [4]: inactive

CC1(C)NC(=O)N(c2ccc([N+](=O)[O-])c(C(F)(F)F)c2)C1=O
outcome [10]: inactive | outcome [1]: inactive | outcome [3]: inactive | outcome [19]: inactive | outcome [12]: inactive | AC50 [13]: 66.4 µM (active) | outcome [13]: inactive | AC50 [14]: 148 µM (active) | outcome [14]: inactive

O=c1[nH]sc2ccccc12
outcome [4]: inactive

CCCCCCCCCCCC[N+](C)(C)C
outcome [4]: inactive
